Here are results for 46 compounds from PubChem BioAssay AID652042 (Broad Institute, 2013).

Screen size: about 1,100 compounds; about 350 (32%) were called active. Not all results are given here. Potency and affinity values are given separately. A number with no mark means an inactive call. No rule for the calls is given here.

The assay in a line: CEM21 lymphoblast cell cytotoxicity, dose response, cytotoxicity control for viral fusion inhibitor project, CellTiter-Glo luminescence, cherry-picked (AID 652042). As to conditions: CEM21 cells viability, CellTiter-Glo ATP luminescence, 24 h; series mostly up to 35 µM; activity change, negative = cytotoxicity: at the top concentration. In general terms: In ATP-based viability assays light output follows the ATP content of the culture.
Take `CC(C)(C)c1ccc(-c2noc(CCC(=O)NCC3CCCO3)n2)cc1` (stereo unspecified): the “activity change, negative = cytotoxicity” value is -13.5%.
The result for `O=C(c1cc(COc2cccc(C(F)(F)F)c2)on1)N1CCC(c2ccncc2)CC1` reads -23.1%; that for `CCCNC(=O)C[C@@H]1C[C@H]2c3cc(NC(=O)Cc4ccncc4)ccc3O[C@H]2[C@@H](CO)O1`, 1.01% [at 30 µM].
Turning to `O=C(CCNC(=O)c1ccc(Br)cc1)NNC(=O)COc1ccccc1F`, the “activity change, negative = cytotoxicity” value is -0.033%.
On to `O=C(NCCc1ccccc1F)c1ccc2c(c1)OCCO2`, for which the “activity change, negative = cytotoxicity” value was -9.56%.
For `COc1ccc(NS(=O)(=O)c2ccc3c(c2)OCCO3)cc1OC`, the “activity change, negative = cytotoxicity” value is -4.08%.
The result for `Nc1c(S(=O)(=O)c2ccccc2)cnc2c(-c3ccc(F)cc3)cnn12` reads -10.5%; that for `COC(=O)CNC(c1ccccc1)c1cc(C)ccc1NC(=O)CNC(=O)OCc1ccccc1` (stereo unspecified), -14.7%.
The result for `COc1ccc(C(C(=O)NC(C)(C)C)N(CCC(C)C)C(=O)CCC(=O)Nc2cc(C)on2)cc1` (stereo unspecified) reads -2.75%.
Turning to `CCN(CC)c1nc(Nc2ccccc2)nc(Oc2ccc(=O)[nH]n2)n1`, the “activity change, negative = cytotoxicity” value was 4.68% [at 16 µM].
Turning to `COc1ccc2c(c1)OC[C@H]1[C@H]2N2C(=O)CN(Cc3ccc(C)cc3)C(=O)[C@@]2(C)[C@H]1c1ccccc1`, the “activity change, negative = cytotoxicity” value is -14.1%.
Take `C[C@H]1NC(=O)[C@@]2(C)[C@H](c3ccccc3)[C@H]3COc4ccccc4[C@@H]3N2C1=O`: the “activity change, negative = cytotoxicity” value is 7.71%.
`Cc1ccc(-n2nc3c(c2NC(=O)c2ccco2)CS(=O)C3)cc1` (stereo unspecified): the “activity change, negative = cytotoxicity” value was -4.33%.
On to `C=CCN1C(=S)CC(c2ccccc2)=Nc2ccccc21`, for which the “activity change, negative = cytotoxicity” value was -16%.
As for `O=C(c1ccc2c(c1)OCO2)N(CC1CCCO1)C1(C(=O)NC2CCCCC2)CCCCC1` (stereo unspecified), the “activity change, negative = cytotoxicity” value is -10.1%.
Take `CON(C)c1nc(OCCNC(=O)OCc2ccc(Cl)cc2C)nc(N(C)C)n1`: the “activity change, negative = cytotoxicity” value was -10.7%.
The value for `Cc1ccc(C(=O)NCc2ccccn2)cc1S(=O)(=O)N1CCCCC1` was 5.44%.
With `Cc1ccc(S(=O)(=O)N2CCCCC2)cc1C(=O)NCCC1=CCCCC1`, the “activity change, negative = cytotoxicity” value is -13.4%.
On to `O=S(=O)(NCC[C@@H]1CC[C@@H](NS(=O)(=O)c2ccccc2Cl)[C@H](CO)O1)c1ccc(Cl)cc1`, for which the “activity change, negative = cytotoxicity” value was -6.87%.
`O=S(=O)(NCC[C@H]1CC[C@H](NS(=O)(=O)c2ccccc2Cl)[C@H](CO)O1)c1ccc(Cl)cc1`: the “activity change, negative = cytotoxicity” value is -9.94% [at 30 µM].
Consider `COc1cc(-c2nc3oc4ccccc4c(=O)c3c(=O)n2Cc2ccco2)cc(OC)c1OC`, for which the “activity change, negative = cytotoxicity” value was -19.9%.
Regarding `CCOC(=O)c1c(CSc2ccsc2)n(C)c2cc(Br)c(O)c(CN(C)C)c12`, the “activity change, negative = cytotoxicity” value is -17.3%.
As to `CCOC(=O)c1c(CSc2cccs2)n(C)c2cc(Br)c(O)c(CN(C)C)c12`, the “activity change, negative = cytotoxicity” value was -24.1%.
`CCN(CC)S(=O)(=O)c1ccc(NC2c3ccccc3C(=O)N2Cc2ccc3c(c2)OCO3)cc1` (stereo unspecified): the “activity change, negative = cytotoxicity” value was -10.7%.
Take `O=S(=O)(NCCc1csc(-c2cccnc2)n1)c1ccc(Cl)s1`: the “activity change, negative = cytotoxicity” value is -5.88%.
With `COc1cccc(/C=N/NC(=O)CC2C(=O)NN=C2C)c1O` (stereo unspecified), the “activity change, negative = cytotoxicity” value was 5.99%.
`CC(C)(C)OC(=O)N1CCc2onc(-c3ccc(Br)cc3)c2C1=O`: the “activity change, negative = cytotoxicity” value was 4.49%.
Consider `C=CC[n+]1c(-c2ccc(C)cc2)csc1NNC(=O)Nc1ccccc1`, for which the activity change, negative = cytotoxicity is 1.1% [at 8 µM].
On to `COc1ccc(C(C)=O)cc1CC1(C)C(=O)Nc2ccc(-c3ccccc3OC)cc21` (stereo unspecified), for which the “activity change, negative = cytotoxicity” value was -12.9%.
Consider `COc1cc(OCC(=O)NC(C)C)cc2c1C(=O)O[C@@H](C)CCCC(=O)CCCCC2`, for which the “activity change, negative = cytotoxicity” value is -0.878%.
Take `CSc1ccc(CN(C)C(=O)c2cccc(S(=O)(=O)N3CCN(Cc4ccccc4)CC3)c2)cc1`: the “activity change, negative = cytotoxicity” value was -22.7%.
The result for `CSc1cccc(N2CC(C(=O)Nc3cccc(S(=O)(=O)N4CCCC4)c3)CC2=O)c1` (stereo unspecified) reads -10.7%; that for `COc1cc(NC2c3ccccc3C(=O)N2Cc2ccc3c(c2)OCO3)cc(OC)c1OC` (stereo unspecified), -12.5%; that for `O=C(NC12CC3CC(CC(C3)C1)C2)OCCNC1CCCCC1`, -10.5%.
Consider `O=C1CCCC2=C1C(c1cccs1)Nc1ccccc1N2` (stereo unspecified), for which the “activity change, negative = cytotoxicity” value is 6.75%.
Regarding `CC[C@]1(C(=O)OC)[C@H]2C(=O)N(Cc3ccccc3)C(=O)[C@H]2[C@H]2CN=C(SCc3ccc(C#N)cc3)N21`, the “activity change, negative = cytotoxicity” value is -9.41%.
Consider `CCOc1ccc(NS(=O)(=O)c2ccc(C(=O)N(C)CCc3ccc(OC)c(OC)c3)cc2)cc1`, for which the “activity change, negative = cytotoxicity” value is -5.56%.
With `CC(C)C[C@@H](CN(C)N=O)N(C[C@H](Cc1ccccc1)N(CCc1ccccc1)N=O)N=O`, the “activity change, negative = cytotoxicity” value was -17.2%.
Consider `CCc1nc2ccc(C(=O)N3CCN(C(=O)c4ccco4)CC3)cn2c1N(C)Cc1ccc(OC)cc1`, for which the “activity change, negative = cytotoxicity” value is 3.73%.
The value for `C[C@@]12C(=O)N(Cc3ccccc3)CC(=O)N1[C@H]1c3ccccc3OC[C@@H]1[C@@H]2c1ccccc1` was -13.4%; that for `O=S1(=O)c2c(cccc2N2CCCCC2)O[C@H](COCc2ccccc2)CN1C1CC1` was -27.1%; that for `Cc1oc(-c2ccc(Cl)cc2)nc1CN1CCCC(C(=O)NCc2cccnc2)C1` (stereo unspecified) was -12%.
`COc1ccc(CCNC(=O)C2CCCN(Cc3nc(-c4cccc(Cl)c4)oc3C)C2)cc1OC` (stereo unspecified): the “activity change, negative = cytotoxicity” value is -21.6%.
In the case of `Nc1cc(-c2ccccc2)nn1S(=O)(=O)c1ccc(F)cc1`, the “activity change, negative = cytotoxicity” value was -10.4%.
Consider `c1cnc2ccc(C(c3nnnn3C3CCCCC3)N3CCCCC3)cc2c1` (stereo unspecified), for which the “activity change, negative = cytotoxicity” value was -0.125%.
For `C=CCNc1ncnc2ccc(Br)cc12`, the “activity change, negative = cytotoxicity” value is -12%.
